The text below walks through data of PubChem BioAssay (Tox21).

Inconclusive results are not listed. Entries that show only a call come without a potency. Values without a mark were called inactive. The source made the active and inactive calls. The call rests on the fitted dose curve.

Sequence of Acetylcholinesterase (Homo sapiens) (P22303 whole entry, looked up): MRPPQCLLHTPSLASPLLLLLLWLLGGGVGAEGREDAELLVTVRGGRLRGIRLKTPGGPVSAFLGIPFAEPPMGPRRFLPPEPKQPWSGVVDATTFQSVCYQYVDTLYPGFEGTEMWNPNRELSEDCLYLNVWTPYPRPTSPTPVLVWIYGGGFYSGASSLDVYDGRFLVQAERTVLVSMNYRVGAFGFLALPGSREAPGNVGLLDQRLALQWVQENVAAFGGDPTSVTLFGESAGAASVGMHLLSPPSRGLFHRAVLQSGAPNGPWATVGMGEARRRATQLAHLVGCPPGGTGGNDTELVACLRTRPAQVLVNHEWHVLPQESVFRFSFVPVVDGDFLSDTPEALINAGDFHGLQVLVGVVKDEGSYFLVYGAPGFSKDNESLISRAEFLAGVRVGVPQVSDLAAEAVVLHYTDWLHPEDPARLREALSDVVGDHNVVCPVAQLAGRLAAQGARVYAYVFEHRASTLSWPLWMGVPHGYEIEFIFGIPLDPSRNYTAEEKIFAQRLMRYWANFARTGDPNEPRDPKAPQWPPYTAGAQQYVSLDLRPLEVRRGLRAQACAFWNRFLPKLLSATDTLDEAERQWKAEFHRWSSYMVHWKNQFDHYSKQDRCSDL

The assay concerns the target Acetylcholinesterase (Homo sapiens) (UniProt P22303). The assay is described as follows: Acetylcholinesterase (AChE) small molecule antagonists: fluorescence cell-based qHTS assay (AID 1347398). Further: nearly all actives have a fitted effect of over 50% in size. The following applies: SH-SY5Y cells; Potency: AChE activity; outcome: AChE activity; series mostly up to 115 µM. The source says: National Center for Advancing Translational Sciences [NCATS]
Division of Preclinical Innovation [DPI]
U.S. Environmental Protection Agency [EPA]
National Institutes of Environmental Health Sciences [NIEHS]
National Toxicology Program [NTP]
U.S. Food and Drug Administration [FDA]
Acetylcholinesterase (AChE) is the primary cholinesterase in the body that hydrolyzes a key neurotransmitter, acetylcholine. Inhibition of AChE activity can lead to neurotoxicity. Known inhibitors of AChE include organophosphorous pesticides (OP), chemical warfare agents, drugs, and various phytochemicals.
A homogenous cell-based assay using Amplitetrade mark Fluorimetric Acetylcholinesterase Assay Kit *Green Fluorescence* (AAT Bioquest, Sunnyvale, CA) was used to evaluate the chemicals in the Tox21 10K library that inhibit AChE activity. The assay uses Thiolite Green to quantify the thiocholine produced from the hydrolysis of acetylthiocholine by AChE from the SH-SY5Y cells. AChE can hydrolyze acetylthiocholine to create thiocholine. Thiolite Green is fluorescent when reacting with thiocholine. It has spectral properties similar to those of fluorescein. The fluorescence intensity of Thiolite Green is used to measure AChE activity. Its signal can be easily read by a fluorescence microplate reader at Ex/Em = 490/520 nm.
Tox21 Assay Protocol Summary:
For cell-based AChE assay, 2,000 SH-SY5Y cells in 4 uL/well were dispensed into black, clear-bottom 1536-well plates using a Multidrop Combi (Thermo Scientific) dispenser. The assay plates were incubated overnight at 37 C to allow cells to attach to the wells, followed by the transfer of 23 nL compound or DMSO (vehicle control) by a Pintool station (Wako Automation, CA). The plates were incubated for 30 min at 37 C and 5% CO2, followed by the addition of 4 uL of detection cocktail solution (ThioliteGreen, acetylthiocholine) into each well using Flying Reagent Dispenser (Beckman Coulter, CA) and then following 40 min incubation at room temperature. Fluorescent intensity (Ex/Em = 490/520 nm) was measured using an Envision plate reader (PerkinElmer, MA).
(In general: In qHTS, concentration-response curves come from the screen itself.)
Take `OC(CCCN1CCCCC1)(c1ccccc1)c1ccccc1`: the Potency result is “inactive”. As to `CCCCOC(=O)CC#N`, the Potency result is “inactive”. For the molecule `CCO[Si](CCCS)(OCC)OCC`, the Potency entry is “inactive”. On the same count and under the same terms, then `CNCCC(Oc1ccccc1OC)c1ccccc1` (stereo not given), with “inactive”; and `CCCC(=O)c1ccccc1`, with “inactive”.

As to `O=C(CCc1ccc(O)cc1)c1c(O)cc(O)cc1O`, the Potency entry was “inactive”. For `CCCCNc1ccc(NCCCC)c2c1C(=O)c1ccccc1C2=O`, the activity change, negative = inhibition was 1.62% [at 23.8 µM]. `C=C[C@H]1CN2CC[C@H]1C[C@@H]2[C@@H](O)c1ccnc2ccc(OC)cc12`: the Potency result was “inactive”. On to `Cc1ccc(OC(=O)CC(C)C)cc1`, for which the Potency result is “inactive”. Take `CC(=O)CCc1ccccc1`: the Potency entry is “inactive”. As to `CC(C)COC(=O)CCCCC(=O)OCC(C)C`, the Potency entry was “inactive”. Take `C=CC(=O)NC(C)(C)CS(=O)(=O)O`: the Potency entry was “inactive”.

Regarding `CCCCCCC(=O)O`, the Potency result is “inactive”. In the case of `CCN(CC)C(=O)c1ccc(O)c(OC)c1`, the Potency result was “inactive”. As to `Nc1cccc(S(=O)(=O)c2cccc(N)c2)c1`, the Potency result was “inactive”. Regarding `Cc1ccc(NC(=O)N(C)C)cc1NC(=O)N(C)C`, the Potency result was “inactive”.

`CC(=O)O[C@]1(C(C)=O)CC[C@H]2[C@@H]3C[C@H](C)C4=CC(=O)CC[C@]4(C)[C@H]3CC[C@@]21C`: the Potency entry is “inactive”.

With `CC(=O)N(CC(O)CO)c1c(I)c(C(=O)NCCO)c(I)c(C(=O)NCC(O)CO)c1I` (stereo not given), the Potency result is “inactive”. For the molecule `CC(=O)O[C@@H]1C(=O)O[C@@H]2[C@H]1OC(=O)[C@@H]2OC(C)=O`, the Potency entry is “inactive”. The same measure, in the same setting: then `CC(CO)(CO)C(=O)O`, with “inactive”; and `O=C(Nc1cccc(C(F)(F)F)c1)c1cc(Br)cc(Br)c1O`, with “inactive”; and `COc1ccc(NC(=O)CC(C)=O)cc1`, with “inactive”. Consider `C=C[C@@H](C)CCC=C(C)C`, for which the Potency result was “inactive”. Regarding `N[C@@H](CCC(=O)O)C(=O)O`, the Potency entry was “inactive”. For `Cc1nnc(NS(=O)(=O)c2ccc(N)cc2)s1`, the Potency entry was “inactive”. Consider `C=C(C)C(=O)OCCOC(=O)CC(C)=O`, for which the Potency entry is “inactive”.

`CCC/C=C/C=O`: the Potency result was “inactive”.

As for `NC(N)=NS(=O)(=O)c1ccc(N)cc1`, the Potency result is “inactive”. As to `C1COC(NC(C2CC2)C2CC2)=N1`, the Potency result is “inactive”. Turning to `CCCCCCCCCCC=CC1CC(=O)OC1=O` (stereo not given), the Potency entry is “inactive”. Regarding `c1cnc(N2CCN(Cc3ccc4c(c3)OCO4)CC2)nc1`, the Potency result was “inactive”. As to `CC(=O)CC(=O)c1ccccc1`, the Potency result is “inactive”. As for `O=C(O)CNC(=O)c1ccc(CO)o1`, the Potency entry was “inactive”.

Consider `COc1cc(O)c(C(=O)c2ccccc2)cc1S(=O)(=O)O`, for which the Potency entry is “inactive”. For the molecule `COC(=O)c1ccccc1C`, the Potency result was “inactive”. For `CCCOC(=O)c1ccc(C(=O)OCCC)nc1`, the Potency result is “inactive”. On the same count and under the same terms, then `O=C(Nc1ccccc1-c1ccc(Cl)cc1)c1cccnc1Cl`, with “inactive”; and `c1ccc2cnncc2c1`, with “inactive”. `C=C/C(C)=C/C/C=C(\C)CCC=C(C)C`: the Potency entry was “inactive”. Regarding `CCc1ccc(C)cc1`, the Potency result is “inactive”.
